Data published in PubChem BioAssay (NCI).
Values joined by “and” are separate entries in the source; they are usually repeats but may differ in a detail not shown here. Identical values can stand only once. Compounds without any hit were thinned out: in the full panel of roughly 79,000, 15% have a hit. Values without a mark were called inactive. Active and inactive are the calls of the source. Rule as the data show it: active = growth inhibition above about 70%; inactive = the rest.

Assays:
[1] = NCI Yeast Anticancer Drug Screen. Data for the rad50 strain (AID 155);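 also: 0% = growth of vehicle-only cultures of the same strain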; conditions: S. cerevisiae rad50 strain growth inhibition, active compounds read high; at 50.0 µM unless noted
Summary of the method: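 A DNA repair-deficient yeast mutant serves as the test organism; compound-induced growth inhibition is calculated against vehicle-treated cells.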

[2] = NCI Yeast Anticancer Drug Screen. Data for the mec2-1 strain (AID 157); conditions: S. cerevisiae mec2-1 strain, active compounds read high; at 50.0 µM unless noted
Summary of the method: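 Compounds were applied to mec2-1 yeast cells. Their growth was then compared with that of vehicle-treated cultures to give growth inhibition.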

[3] = NCI Yeast Anticancer Drug Screen. Data for the sgs1 mgt1 strain (AID 161);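 also: 0% = growth of cultures given vehicle only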; conditions: S. cerevisiae sgs1 mgt1 strain, active compounds read high; at 50.0 µM unless noted
Summary of the method: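 This yeast growth screen uses a strain with defined DNA-repair lesions; compound-treated growth is compared with vehicle-treated growth.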

[4] = NCI Yeast Anticancer Drug Screen. Data for the cln2 rad14 strain (AID 165);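 also: 0% = growth equal to vehicle treated cultures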; conditions: S. cerevisiae cln2 rad14 strain, active compounds read high; at 50.0 µM unless noted
Summary of the method: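 Strain: cln2 rad14 yeast, altered in cell cycle control and DNA damage repair. Read-out: growth inhibition vs vehicle.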

[5] = NCI Yeast Anticancer Drug Screen. Data for the bub3 strain (AID 167); conditions: S. cerevisiae bub3 mutant strain, active compounds read high; at 50.0 µM unless noted
Summary of the method: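 Inhibition values come from growth of compound-treated mutant yeast normalised to vehicle-treated controls.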

[6] = NCI Yeast Anticancer Drug Screen. Data for the mlh1 rad18 strain (AID 175); conditions: S. cerevisiae mlh1 rad18 strain growth inhibition, active compounds read high; at 50.0 µM unless noted
Summary of the method: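 A repair-deficient yeast strain is exposed to test compound, and growth is scored relative to vehicle-treated controls.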

SMILES	growth inhibition [1]	growth inhibition [2]	growth inhibition [3]	growth inhibition [4]	growth inhibition [5]	growth inhibition [6]
CCOC(=O)C(NC(C)=O)(Nc1ccc(S(N)(=O)=O)cc1)C(F)(F)F (stereo not given)	-16.2%	1.55%	3.95%	27.6%	7.7%	-28.9%
O=C(O)CC(C(=O)O)C(Cc1ccccc1)c1ccccc1 (stereo not given)	-10.2% and 22.4%	-4.25% and 10.9%	0.35% and 10.1%	-0.05% and 5.95%	-1.6% and 10.1%	-3.15% and -6.55%
CCCCC(C(=O)CCC(=O)Nc1ccc(Cl)c(Cl)c1)C(=O)C(C)C (stereo not given)	-7%	-18.8%	19.1%	-0.3%	8.4%	-2.4%
Cc1nc(-c2ccc(Cl)cc2)cn2c1nc1ccccc12	-5.5%	-0.1%	8.2%	-15.1%	47.5%	-10.3%
CCOc1ccccc1N1CCN(CC(O)CSc2ccccc2)CC1 (stereo not given)	1.3%	-9.25%	-6.2%	-33.6%	4.95%	-2.65%
O=C(NCCCOC(=O)CCCCCCCCC(=O)OCCCNC(=O)NC(=O)c1c[nH]c(=O)[nH]c1=O)NC(=O)c1c[nH]c(=O)[nH]c1=O	-11.5%	-18.6%	-7.85%	8.3%	6.05%	-14.9%
COc1ccc(COC(=O)Nc2ccc(Br)cc2)c(OC)c1	-5.05%	33.6%	27.2%	-16.6%	16.8%	9.55%
CCCCCCC(C)OB(OC(C)CCCCCC)OC(C)CCCCCC (stereo not given)	-27.6%	-49%	-0.8%	13.8%	-41.4%	-0.85%
COc1nc(NC2OC(COC(C)=O)C(OC(C)=O)C(OC(C)=O)C2OC(C)=O)c(N=CC=Nc2c(NC3OC(COC(C)=O)C(OC(C)=O)C(OC(C)=O)C3OC(C)=O)nc(OC)[nH]c2=O)c(=O)[nH]1 (stereo not given)	-11.3%	-8.45%	-2.65%	-16.8%	-5.6%	-11.5%
CCOC(C)C(Nc1ccc(C(=O)O)cc1)C(=O)Nc1ccc(C(=O)O)cc1 (stereo not given)	9.8%	2%	4.5%	-29.4%	-5.6%	-10.7%
N=c1ccccn1CC(O)COc1ccc(Cl)cc1 (stereo not given)	11.8%	-10.1%	-8.85%	-17.9%	-2.5%	-16.6%
CCN(CC)C(=O)CCn1cc(F)c(=O)[nH]c1=O	-65.8%	-51%	-35%	1.65%	-25.8%	-15.9%
CC(COc1ccc(C(C)(C)C)cc1)OC=O (stereo not given)	14.2%	3.2%	19.4%	-12.9%	16.1%	-6.4%
CCc1ccc(NC(=O)c2ccccc2)cc1CC	-11.3%	-11%	-2.5%	-97.3%	-4.05%	-19.1%
O=C(O)C1CC1c1ccc2c(c1)OCO2 (stereo not given)	-11.8%	-10.4%	7.2%	-34%	-33.9%	1.35%
C=C(C)[C@H]1C=C[C@@H](OC(=O)c2cccnc2)[C@@]23CO[C@@](C)([C@H](OC(=O)c4cccnc4)[C@@]4(OC(C)=O)C[C@H](C)[C@H](OCCC)[C@@H]4[C@H]2OC(C)=O)[C@H]13	-11.2%	-6.1%	27.4%	35.4%	22.6%	79.8% (active)
COC(=O)[C@H]1C2CC[C@@H]3C45C[C@@H](c6ccoc6)O[C@@H]4O[C@@H](O2)C31CCC5C (stereo not given in full)	14.5%	-18.4%	6.35%	5%	-30.1%	14.9%
CC(C)c1cc(C(C)C)c(S(=O)(=O)N/N=C2\C=CCC(C)(C)C2)c(C(C)C)c1	41.1%	5.05%	24.1%	-47.4%	-4.7%	18.9%

SMILES	growth inhibition [1]	growth inhibition [2]	growth inhibition [3]	growth inhibition [4]	growth inhibition [5]	growth inhibition [6]
CCCCOC(=O)c1ccccc1C(=O)Nc1ccccc1	7.6%	12.6%	2%	2.1%	4.4%	-19.7%
CCN(CC)CCCCCCNc1cc(O)cc2cccnc12	18.5%	30.8%	44%	8.45%	11.4%	14.4%
O=C(NCc1ccc(Cl)cc1)NC1CCCCC1	5.75%	36.9%	35.5%	2.7%	20.9%	46%
CC(=O)CC(=O)Nc1ccc(OS(N)(=O)=O)cc1	-9.55%	-22.4%	1.95%	3.1%	2.3%	-15.2%
O=S=Nc1c(Cl)cc(Cl)cc1Cl	1.1%	-20.1%	1.55%	-18.6%	11.7%	-0.6%
O=CC[C@]12CC(=O)OC(C=CC13OCCO3)C2	6.55%	-9.4%	-16.7%	17.6%	13.4%	9.05%
CC1=CC(=C2C=C(C)C(=O)C(C)=C2)C=C(C)C1=O	9.85%	-6.65%	24.4%	-0.25%	4.25%	14.2%
NC(N)=NS(=O)(=O)c1ccc(N=NC2=C(O)C(c3ccccc3)N(c3ccccc3)C2=O)cc1 (stereo not given)	6.35%	22.1%	35.5%	0.3%	0.45%	33%
C=CCCCC12CCCc3cccc(c31)NC2=O (stereo not given)	48.7%	17.4%	24.8%	48%	46.5%	34.6%
CCOC(=O)c1c(-c2ccccc2)csc1NS(=O)(=O)c1ccc(C)cc1	81.8% (active)	78.2% (active)	87% (active)	82.3% (active)	81.8% (active)	90.6% (active)
CC(C(=O)O)c1ccc(-c2ccccc2)cc1 (stereo not given)	10.6%	13.3%	-1.85%	-12.2%	1.4%	7.1%
CCN(CC)c1ccc2c(c1)C(=O)c1ccccc1-2	-6.7%	27.6%	14.2%	15.8%	38.8%	30.6%
COc1ccc(NC2Oc3cc4c(cc3C(c3cc(OC)c(O)c(OC)c3)C2C)OCO4)cc1 (stereo not given)	5.1%	0.1%	-6.15%	2.65%	6.6%	4.8%
CCN(CC)c1ccc(C(c2ccc(N(CC)CC)cc2Cl)c2cccc3ccccc23)c(Cl)c1	24.8%	19.8%	30.3%	36.2%	22.4%	7.85%
CSC(=Nc1ccccc1Cl)NC(=O)c1ccc(Br)cc1	-9.65%	20.7%	5.7%	19.3%	7.8%	-8.4%
O=C1C2C(c3ccccc3)NC(c3ccccc3)C1C(c1ccccc1)NC2c1ccccc1 (stereo not given)	-13.4%	-8.5%	-35.6%	-18.1%	-65%	0.9%
Cc1[nH]c(=O)nc2nc3ccc(Cl)cc3c(N(CCO)CCO)c12	-24.3%	-20.8%	-12.8%	19.2%	19.9%	-8.7%
